This note sets out measurements from PubChem BioAssay (NCATS).

Results filed as inconclusive are left out. Activity calls are given as the source filed them. Unless noted, the rule behind the calls is not given here.

A short description of experiment [1]: qHTS profiling of the MIPE4 collection as inhibitors of Plasmodium falciparum (3D7) proliferation (AID 743344).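 Note: scaled between DMSO vehicle wells and 0.29 µM artemisinin as full inhibition.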 The conditions noted are these: P. falciparum 3D7 in erythrocytes, SYBR Green DNA fluorescence, 72 h; at 28.5 µM unless noted. Summed up:
(§1)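 Parasite DNA was quantified by SYBR Green I fluorescence (ex 485, em 535 nm) after overnight lysis in saponin/Triton buffer at room temperature. Cultures at 0.3% parasitemia and 2.5% hematocrit were first exposed to compound for 72 h at 37 C; signals were normalised to artemisinin (0.29 uM) and vehicle wells.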
For orientation: Quantitative high-throughput screening tests each substance at several concentrations.

Experiment [2] in a line: qHTS profiling of the MIPE4 collection as inhibitors of Plasmodium falciparum (DD2) proliferation (AID 743345). The conditions noted are these: P. falciparum Dd2 in erythrocytes, SYBR Green DNA, 72 h; at 28.5 µM unless noted. In outline: as §1
Experiment [3] is described as follows: qHTS profiling of the MIPE4 collection as inhibitors of Plasmodium falciparum (DD2) proliferation (Rep 2) (AID 743346). The conditions noted are these: P. falciparum Dd2 in erythrocytes, SYBR Green DNA, 72 h; at 28.5 µM unless noted. Summed up: as §1
The nature of experiment [4]: qHTS profiling of the MIPE4 collection as inhibitors of Plasmodium falciparum (HB3) proliferation (AID 743347).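 Note: plate controls were DMSO vehicle wells for no effect and artemisinin wells for full effect.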 The conditions noted are these: P. falciparum HB3 in erythrocytes, SYBR Green DNA, 72 h; at 28.5 µM unless noted. In outline: as §1
The nature of experiment [5]: High-throughput drug toxicity screening in the BPDCN cell line Gen2.2 (AID 1224824).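 Note: cells exposed to compounds for 48 h before reading.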 The conditions noted are these: Gen2.2 BPDCN cells; at 45.8 µM (top of the series) unless noted. Summed up: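 Seed 500 exponentially growing Gen2.2 cells/well; add compounds by pin tool; incubate 48 h, 37 °C, 5% CO2; add CellTiter-Glo, 15 min RT; read luminescence. % activity vs DMSO (100%) and bortezomib (0%).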

The nature of experiment [6]: High-throughput drug toxicity screening in the BPDCN cell line Cal-1 (AID 1224825). To be noted: Cal-1 BPDCN cell viability, qHTS; at 45.8 µM (top of the series) unless noted. In outline: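 Percent activity derived from CellTiter-Glo luminescence, scaling DMSO to 100% and 9.2 uM final bortezomib to 0%. BPDCN Cal-1 cells (500/well, RPMI plus 10% FBS) incubated with compounds 48 hours at 37C before reading.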

Experiment [7] in a line: qHTS assay for measurement of the activity of small molecule inhibitors on Zika virus induced Caspase-3 activity in human iPSC derived neural progenitor cells (hNPCs) (AID 1224857; active = well fitted curve in the direction sought with a large enough effect; an effect the other way counts as inactive or inconclusive; note: nearly all actives have a fitted effect of over 65% in size; note: potency is the fitted concentration of half-maximal effect). In outline: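 Cells were plated at 350 per well and grown 16 to 20 hours. Compound pretreatment lasted one hour, after which ZIKV (2 FFU/cell) was added for 6 hours. Percent inhibition was normalized between uninfected and infected controls.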

Experiment [8] is described as follows: qHTS profiling for inhibitors of Plasmodium falciparum (HB3) proliferation (AID 743324; active = well fitted curve in the direction sought with a large enough effect; an effect the other way counts as inactive or inconclusive;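 note: 100% = DMSO vehicle wells and 0% = artemisinin-treated control wells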). The conditions noted are these: Plasmodium falciparum HB3 blood-stage proliferation; at 28.7 µM (top of the series) unless noted. Summed up: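 SYBR Green fluorescence (485 ex/535 em) of lysed cultures, incubated overnight at room temperature in the dark, quantifies parasite DNA. Infected erythrocytes at 0.3% parasitemia and 2.5% hematocrit were exposed 72 h; values normalized to DMSO and 0.29 uM artemisinin controls.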

Experiment [9] can be described thus: qHTS Screen of the MIPE 4.0 Collection Against Ewings Sarcoma (RDES) (AID 1259252; active = well fitted curve in the direction sought with a large enough effect; an effect the other way counts as inactive or inconclusive; note: nearly all actives have a fitted effect of over 35% in size; note: potency is the fitted concentration of half-maximal effect). Summed up:
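Cells plated in serum-containing RPMI (5% FBS) and treated with compound dilutions for 48 h. Readout luminescent viability; normalization relied on vehicle (no inhibition) and media-only columns (full inhibition).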

In [1], `CN1CC(=O)NC1=NC(=O)Nc1cccc(Cl)c1` gave a parasite growth, % of DMSO control of 78.1%. This compound also showed a parasite growth remaining, % of DMSO control (lower = more inhibition) in experiment [2] of 83.9%. Further, in [3], the parasite growth, % of control (lower = inhibition) came to 23.4%. In addition, in experiment [4], the growth, % of control was found to be 98.8%. Further, the cell viability, % of control (lower = more cytotoxic) in [5] was 3.29%. In addition, the viability (% of control) in experiment [6] is 31.9%. In addition, the Potency result in experiment [7] is “inactive”.
On to `CCCCCCCCCCCCCC(=O)N[C@H](CO)[C@H](O)c1ccc([N+](=O)[O-])cc1`, for which the remaining proliferation (% of control), lower = more inhibition in [8] is 73.2%. Moreover, the parasite growth, % of DMSO control in [1] turned out to be 55.9%. The compound further had a parasite growth remaining, % of DMSO control (lower = more inhibition) in experiment [2] of 85.8%. In experiment [3], the parasite growth, % of control (lower = inhibition) stood at 33%. Besides, the growth, % of control in experiment [4] amounted to 24.3%. Further, the cell viability, % of control (lower = more cytotoxic) in experiment [5] turned out to be 1.84%. The viability (% of control) in experiment [6] stood at 5.68%. In experiment [7], the Potency result was “inactive”.
In experiment [2], `COC(=O)N1CCN(Cc2cccc(NC(=O)Nc3ccc(C)nc3)c2F)CC1` had a parasite growth remaining, % of DMSO control (lower = more inhibition) of 71.8%. In [3], this compound gave a parasite growth, % of control (lower = inhibition) of 41.1%. The growth, % of control in [4] worked out at 29.8%. In addition, in experiment [5], the cell viability, % of control (lower = more cytotoxic) amounted to 149%. For the same compound, the viability (% of control) in [6] amounted to 90.8%. The Potency entry in experiment [7] was “inactive”.
Take `CNC1[C@H](O)C(O[C@@H]2C(O)C(O[C@H]3O[C@H]([C@@H](C)NC)CC[C@H]3N)[C@@H](N)C[C@H]2N)OC[C@]1(C)O` (some centres undefined): in [4], the growth, % of control is 99.6%. For the same compound, the cell viability, % of control (lower = more cytotoxic) in experiment [5] was determined as 116%. Further, the viability (% of control) in experiment [6] was 101%. The Potency in experiment [7] is 18.7 µM (active).
`CCOC(=O)c1c(CSc2ccccc2)n(C)c2cc(Br)c(O)c(CN(C)C)c12` had a parasite growth, % of DMSO control in experiment [1] of 8.99%. In experiment [2], this compound displayed a parasite growth remaining, % of DMSO control (lower = more inhibition) of 10.6%. For the same compound, in experiment [3], the parasite growth, % of control (lower = inhibition) turned out to be 12.1%. Also, the growth, % of control in [4] stood at 2.97%. Further, the cell viability, % of control (lower = more cytotoxic) in experiment [5] amounted to 164%. Moreover, in [6], the viability (% of control) worked out at 52.2%. In addition, the Potency result in [7] is “inactive”.
`CN1CC(=O)N2C(Cc3c([nH]c4ccccc34)[C@H]2c2ccc3c(c2)OCO3)C1=O` (some centres undefined) returned a parasite growth, % of DMSO control in experiment [1] of 14%. The parasite growth, % of control (lower = inhibition) in experiment [3] was 23.9%. In addition, the growth, % of control in [4] turned out to be 11.5%. In addition, in experiment [5], the cell viability, % of control (lower = more cytotoxic) worked out at 110%. Also, the viability (% of control) in experiment [6] came out at 85.7%. Further, the Potency in experiment [7] is 3.72 µM (active). For the same compound, the Potency entry in experiment [9] was “inactive”.
`O=C(c1ccc(C(=O)N2CCC(N3CCCC3)CC2)c(Nc2ccccc2)c1)N1CCC(N2CCCC2)CC1`: the parasite growth, % of DMSO control in [1] worked out at 80.6%. Moreover, the parasite growth remaining, % of DMSO control (lower = more inhibition) in experiment [2] is 66.3%. The compound also returned a growth, % of control in experiment [4] of 82.3%. Besides, the cell viability, % of control (lower = more cytotoxic) in experiment [5] came out at 483%. Besides, in experiment [6], the viability (% of control) came out at 113%. Also, the Potency result in experiment [7] is “inactive”. In addition, the Potency in experiment [9] was 16.6 µM (active).
Take `CN[C@@H]1CN(c2ccc3c(=O)c(C(=O)O)cn(-c4nccs4)c3n2)C[C@@H]1OC`: the parasite growth, % of DMSO control in experiment [1] came out at 9.37% [at 9.64 µM]. The compound also had a parasite growth remaining, % of DMSO control (lower = more inhibition) in experiment [2] of 7.58% [at 9.64 µM]. The compound further showed a parasite growth, % of control (lower = inhibition) in experiment [3] of 8.12% [at 9.64 µM]. In experiment [4], this compound yielded a growth, % of control of 8.57% [at 9.64 µM]. The cell viability, % of control (lower = more cytotoxic) in experiment [5] came to 7.46% [at 23.2 µM]. Also, the viability (% of control) in experiment [6] came to 3.44% [at 23.2 µM]. Besides, the Potency result in [7] was “inactive”. In addition, the Potency in experiment [9] is 1.29 µM (active).
